Results from a collection of fitness landscapes (doi:10.1126/science.1257360).
Whole data set: some 140,000 sequences, median “enrichment ratio after two sorts for PhoP signalling” near 0, cut for the highest 2% near 11. Only a selection was taken, and the highest values are over-represented in it overall.

B1: PhoQ; a variant is named by its letters at X, in order, P23837 (parent)
chain: MKKLLRLFFPLSLRVRFLLATAAVVLVLSLAYGMVALIGYSVSFDKTTFRLLRGESNLFYTLAKWENNKLHVELPENIDKQSPTMTLIYDENGQLLWAQRDVPWLMKMIQPDWLKSNGFHEIEADVNDTSLLLSGDHSIQQQLQEVREDDDDAEMTHSVAVNVYPATSRMPKLTIVVVDTIPVELKSSYMVWSWFIYVLSANLLLVIPLLWVAAWWSLRPIEALAKEVRELEEHNRELLNPATTRELTSLVRNLNRLLKSERERYDKYRTTLTDLTHSLKTPLXXLQXXLRSLRSEKMSVSDAEPVMLEQISRISQQIGYYLHRASMRGGTLLSRELHPVAPLLDNLTSALNKVYQRKGVNISLDISPEISFVGEQNDFVEVMGNVLDNACKYCLEFVEISARQTDEHLYIVVEDDGPGIPLSKREVIFDRGQRVDTLRPGQGVGLAVAREITEQYEGKIVAGESMLGGARMEVIFGRQHSAPKDE

Variants of: B1
Test: enrichment ratio after two sorts for PhoP signalling (ratio (wild type AVST 3.29)); higher = more functional
Details: with PhoP (E. coli)

Variant | enrichment ratio
FHQK | ≤ 0.25
ANIH | ≤ 0.25
ADIH | ≤ 0.25
ATIH | 25.3
YTIH | ≤ 0.25
TGIH | ≤ 0.25
AGIH | 16.3
HART | ≤ 0.25
ADSF | ≤ 0.25
AKSF | 2.49
AQSF | 11.9
AISF | 13.4
WISF | ≤ 0.25
AQHF | ≤ 0.25
PMKN | ≤ 0.25
SCIV | 1.12
RQKI | 19.2
RGCE | ≤ 0.25
GGCE | ≤ 0.25
RQKH | ≤ 0.25
TGCA | 19.8
RGCA | ≤ 0.25
AGWM | ≤ 0.25
TGCE | 24.6
AGCK | 16.1
AGGM | ≤ 0.25

Variant | enrichment ratio
RQQH | ≤ 0.25
GGCA | 6.15
GKAG | ≤ 0.25
TPNE | ≤ 0.25
EIDL | ≤ 0.25
VTQY | ≤ 0.25
KAGG | ≤ 0.25
SNFF | ≤ 0.25
AGCV | 23.6
TGCK | 37.2
RGCK | ≤ 0.25
AGVY | 18.3
TGCV | 7.81
AGDH | ≤ 0.25
GGCK | ≤ 0.25
AGDI | ≤ 0.25
AGVA | 1.62
TGVY | 2.88
AGWI | ≤ 0.25
AGCA | 15
IEAT | ≤ 0.25
WPAK | ≤ 0.25
GFQM | ≤ 0.25
YNLK | ≤ 0.25
DYIY | ≤ 0.25
KRVH | ≤ 0.25

Variant | enrichment ratio
PCSH | ≤ 0.25
ESFE | ≤ 0.25
QFHQ | ≤ 0.25
GIIK | ≤ 0.25
IAHY | ≤ 0.25
VMDH | ≤ 0.25
AGCS | 10.8
AGWL | ≤ 0.25
RGCM | ≤ 0.25
AHQM | ≤ 0.25
AGCE | 6.71
AGCL | 15.2
AGCI | 14
AGQM | 15.8
AKQM | ≤ 0.25
QGCM | 1.34
YWCL | ≤ 0.25
TGCM | 16.3
YRSY | ≤ 0.25
NQKY | ≤ 0.25
VYPF | 1.11
GMYR | ≤ 0.25
RCYS | ≤ 0.25
YPFH | ≤ 0.25
ANCM | 6.06
YWCQ | ≤ 0.25

Variant | enrichment ratio
AWCM | ≤ 0.25
AGCM | 13.6
AGQP | ≤ 0.25
AGCQ | 23
GNWY | ≤ 0.25
SFTF | ≤ 0.25
HKIE | ≤ 0.25
QMVR | ≤ 0.25
KRVL | ≤ 0.25
VRVL | ≤ 0.25
SLVL | 1.22
KSVL | ≤ 0.25
SSVA | 10.9
FCVL | 0.336
TRVL | 11.6
FSVL | 11.7
SSVL | 13.8
SHQM | 0.951
ITPF | ≤ 0.25
PVFC | ≤ 0.25
QDST | ≤ 0.25
QTQP | ≤ 0.25
ISEK | ≤ 0.25
KQRD | ≤ 0.25
AYKP | ≤ 0.25
SQCG | 24.3

Variant | enrichment ratio
EQCG | ≤ 0.25
SNCG | 13.5
IQCG | ≤ 0.25
LQCG | ≤ 0.25
SPCG | 1.67
ERSH | ≤ 0.25
EHYT | ≤ 0.25
MTGY | 14.4
STGY | 8.87
TDGY | 11.5
NHGY | ≤ 0.25
MMGY | ≤ 0.25
ADGY | ≤ 0.25
MTGR | ≤ 0.25
MEGY | 11.2
LTGY | ≤ 0.25
TGGY | 7.07
THGY | 13.8
MFGY | ≤ 0.25
GYHY | ≤ 0.25
MGHH | ≤ 0.25
LMID | ≤ 0.25
FSGY | ≤ 0.25
YTGY | ≤ 0.25
GTGY | ≤ 0.25
KSGY | ≤ 0.25

Variant | enrichment ratio
TSGY | 14.8
TTGY | 20.5
EHTS | ≤ 0.25
KLNV | ≤ 0.25
PLEP | ≤ 0.25
KFAF | ≤ 0.25
KLER | 0.976
LRTC | ≤ 0.25
GPSH | ≤ 0.25
REFT | ≤ 0.25
WYPR | ≤ 0.25
FIPD | ≤ 0.25
HYLL | ≤ 0.25
AALL | 14.9
IALL | 8.58
HALL | 12.4
LFLL | ≤ 0.25
AKLL | 14.3
HFLL | ≤ 0.25
AILL | 4.86
AYLL | ≤ 0.25
MKLL | 11.4
MYLL | ≤ 0.25
ERET | ≤ 0.25
DVMR | ≤ 0.25
IMCE | ≤ 0.25

Variant | enrichment ratio
DQPA | ≤ 0.25
YWCG | ≤ 0.25
VLVV | ≤ 0.25
DQYW | ≤ 0.25
CFLG | ≤ 0.25
KMML | ≤ 0.25
KKLL | ≤ 0.25
TKLL | 16.2
KMLL | ≤ 0.25
HKLL | 1.86
AMLL | 14.2
NMLL | ≤ 0.25
VNCN | ≤ 0.25
GPQD | ≤ 0.25
AVPC | ≤ 0.25
AVTC | 6.81
AVSC | 12.2
AVSQ | 14.8
AVHP | ≤ 0.25
AVSK | 16.9
AVPS | ≤ 0.25
AVWI | ≤ 0.25
AVMV | 2.94
AVFQ | ≤ 0.25
AVMI | 15.6
AVMW | ≤ 0.25

Variant | enrichment ratio
MDVN | ≤ 0.25
FYFS | ≤ 0.25
KVID | ≤ 0.25
GEKS | ≤ 0.25
MTIG | ≤ 0.25
NDGW | ≤ 0.25
SKVW | ≤ 0.25
AVAW | 22.5
AVPA | ≤ 0.25
AVRW | ≤ 0.25
AVWN | ≤ 0.25
AKAW | ≤ 0.25
AVTK | 17.9
AVNL | ≤ 0.25
AVTW | 43.5
AVFW | ≤ 0.25
NVAW | ≤ 0.25
AVMN | 18.8
AVPI | 2.35
